Experimental findings from PubChem BioAssay (NCI) are described below.

Experiment [1] is described as follows: NCI Yeast Anticancer Drug Screen. Data for the rad50 strain (AID 155).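 Further: 0% = growth of vehicle-only cultures of the same strain.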 The note with it: S. cerevisiae rad50 strain growth inhibition, hits give high values. The procedure, abridged: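 DNA repair mutant yeast, compound exposure, growth read-out; inhibition is taken relative to vehicle.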
Experiment [2] in a line: NCI Yeast Anticancer Drug Screen. Data for the mec2-1 strain (AID 157). The note with it: S. cerevisiae mec2-1 strain, hits give high values. The procedure, abridged:
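Mutant yeast (mec2-1) grown with compound; growth inhibition relative to vehicle control reported.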

Experiment [3] is described as follows: NCI Yeast Anticancer Drug Screen. Data for the sgs1 mgt1 strain (AID 161).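 Further: 0% = growth of cultures given vehicle only.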 The note with it: S. cerevisiae sgs1 mgt1 strain, hits give high values. The procedure, abridged:
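Yeast cells carrying a defined DNA-repair defect were exposed to test compounds. Growth inhibition was measured relative to vehicle-treated controls.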

Experiment [4] is described as follows: NCI Yeast Anticancer Drug Screen. Data for the cln2 rad14 strain (AID 165).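 Further: 0% = growth equal to vehicle treated cultures.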 The note with it: S. cerevisiae cln2 rad14 strain, hits give high values. The procedure, abridged: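 Readout is yeast growth inhibition versus vehicle-treated controls, using a strain with cln2 and rad14 alterations exposed to compound.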
Experiment [5] can be described thus: NCI Yeast Anticancer Drug Screen. Data for the bub3 strain (AID 167). The note with it: S. cerevisiae bub3 mutant strain, hits give high values. The essentials:
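In this screen, a yeast mutant lacking normal mitotic checkpoint function is challenged with compound. Relative growth versus vehicle gives the inhibition value.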

Experiment [6] can be described thus: NCI Yeast Anticancer Drug Screen. Data for the mlh1 rad18 strain (AID 175). The note with it: S. cerevisiae mlh1 rad18 strain growth inhibition, hits give high values. The procedure, abridged:
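Genetically defined yeast (DNA repair-deficient) exposed to compounds; growth inhibition determined relative to vehicle.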

Setting [7] is: at 5.0 µM (retest, dose inferred, filed as 0.5).
The mark [8] stands for this setting: at 50.0 µM (retest, dose inferred, filed as 5.0).

The panel holds about 79,000 compounds, 15% with a hit somewhere; the sample as a whole holds those more often. Unmarked numbers belong to inactive results. Active and inactive are the calls of the source. No stated cut-off is given here; in the data, active means growth inhibition above about 70%; inactive means the rest.

For `Oc1ccc(C23CC4CC(CC(C4)C2)C3)cc1`, the growth inhibition in experiment [1] (setting [7]) was -148%; in experiment [1] (setting [8]) it was -135%; in experiment [1] (at 50.0 µM) it was 38.1%; in experiment [2] (setting [7]) it was -50%; in experiment [2] (setting [8]) it was -38%; in experiment [2] (at 50.0 µM), -1.75%. Moreover, the growth inhibition in experiment [3] (setting [7]) is -56%; in experiment [3] (setting [8]), -46%; in experiment [3] (at 50.0 µM) it was 2.8%; in experiment [4] (setting [7]) it was -56%; in experiment [4] (setting [8]), -25%; in experiment [4] (at 50.0 µM), 32.8%. Also, the growth inhibition in experiment [5] (setting [7]) is -69%; in experiment [5] (setting [8]) it was -66%; in experiment [5] (at 50.0 µM), -26.4%; in experiment [6] (setting [7]), -114%; in experiment [6] (setting [8]), -91%; in experiment [6] (at 50.0 µM) it was 2.1%.

Regarding `CC1CCCC(C)C1=O` (stereo not given), the growth inhibition in experiment [1] (setting [7]) is 4%; in experiment [1] (setting [8]) it was 3%; in experiment [1] (at 50.0 µM), 8.7%; in experiment [2] (setting [7]), -4%; in experiment [2] (setting [8]), 0%; in experiment [2] (at 50.0 µM) it was -12.2%. In addition, the growth inhibition was -7% in experiment [3] (setting [7]); 3% in experiment [3] (setting [8]); -13.4% in experiment [3] (at 50.0 µM); 3% in experiment [4] (setting [7]); 7% in experiment [4] (setting [8]); 13.8% in experiment [4] (at 50.0 µM). Further, the growth inhibition is 5% in experiment [5] (setting [7]); 10% in experiment [5] (setting [8]); 3% in experiment [5] (at 50.0 µM); 2% in experiment [6] (setting [7]); 3% in experiment [6] (setting [8]); -4.35% in experiment [6] (at 50.0 µM).

With `Oc1cc(-[n+]2ccccc2)c(O)c2ccccc12`, the growth inhibition in experiment [1] (setting [7]) is 15%; in experiment [1] (setting [8]) it was 82% (active); in experiment [1] (at 50.0 µM) it was -11.2%; in experiment [2] (setting [7]), 9%; in experiment [2] (setting [8]), 68%; in experiment [2] (at 50.0 µM), 3.45%. In addition, the growth inhibition in experiment [3] (setting [7]) was 5%; in experiment [3] (setting [8]) it was 80% (active); in experiment [3] (at 50.0 µM) it was -5.35%; in experiment [4] (setting [7]), 9%; in experiment [4] (setting [8]) it was 71% (active); in experiment [4] (at 50.0 µM) it was 37.8%. Moreover, the growth inhibition is 21% in experiment [5] (setting [7]); 91% (active) in experiment [5] (setting [8]); 6.3% in experiment [5] (at 50.0 µM); 28% in experiment [6] (setting [7]); 83% (active) in experiment [6] (setting [8]); 20.8% in experiment [6] (at 50.0 µM).

For `c1ccc2c(c1)ccc1c[n+]3c4ccccc4ccc3n12`, the growth inhibition was 62% in experiment [1] (setting [7]); 94% (active) in experiment [1] (setting [8]); 73.6% (active) in experiment [1] (at 50.0 µM); 28% in experiment [2] (setting [7]); 88% (active) in experiment [2] (setting [8]); 85.5% (active) in experiment [2] (at 50.0 µM). Further, the growth inhibition in experiment [3] (setting [7]) is 34%; in experiment [3] (setting [8]), 82% (active); in experiment [3] (at 50.0 µM) it was 68%; in experiment [4] (setting [7]), 57%; in experiment [4] (setting [8]), 91% (active); in experiment [4] (at 50.0 µM) it was 87% (active). Also, the growth inhibition in experiment [5] (setting [7]) is 55%; in experiment [5] (setting [8]), 93% (active); in experiment [5] (at 50.0 µM), 73.4% (active); in experiment [6] (setting [7]), 56%; in experiment [6] (setting [8]), 91% (active); in experiment [6] (at 50.0 µM), 83.2% (active).

For the compound `O=C1C=CC(=O)c2nc3ccccc3nc21`, the growth inhibition in experiment [1] (setting [7]) was 5%; in experiment [1] (setting [8]) it was 98% (active); in experiment [1] (at 50.0 µM) it was 85.3% (active); in experiment [2] (setting [7]), 2%; in experiment [2] (setting [8]) it was 99% (active); in experiment [2] (at 50.0 µM) it was 83.2% (active). Also, the growth inhibition was 1% in experiment [3] (setting [7]); 98% (active) in experiment [3] (setting [8]); 50.6% in experiment [3] (at 50.0 µM); -1% in experiment [4] (setting [7]); 99% (active) in experiment [4] (setting [8]); -16.7% in experiment [4] (at 50.0 µM). Moreover, the growth inhibition is -1% in experiment [5] (setting [7]); 98% (active) in experiment [5] (setting [8]); 90.1% (active) in experiment [5] (at 50.0 µM); 16% in experiment [6] (setting [7]); 97% (active) in experiment [6] (setting [8]); 91% (active) in experiment [6] (at 50.0 µM).

Regarding `CC[N+](C)(CC)CCC[n+]1c(-c2ccccc2)c2cc(N)ccc2c2ccc(N)cc21`, the growth inhibition was 60% in experiment [1] (setting [7]); 90% (active) in experiment [1] (setting [8]); 94.6% (active) in experiment [1] (at 50.0 µM); 1% in experiment [2] (setting [7]); 27% in experiment [2] (setting [8]); 44.2% in experiment [2] (at 50.0 µM). The growth inhibition in experiment [3] (setting [7]) is -2%; in experiment [3] (setting [8]), 33%; in experiment [3] (at 50.0 µM), 68.9%; in experiment [4] (setting [7]) it was -3%; in experiment [4] (setting [8]), 19%; in experiment [4] (at 50.0 µM), 24.9%. For the same compound, the growth inhibition in experiment [5] (setting [7]) is -7%; in experiment [5] (setting [8]), 9%; in experiment [5] (at 50.0 µM), 18.9%; in experiment [6] (setting [7]), 4%; in experiment [6] (setting [8]), 49%; in experiment [6] (at 50.0 µM), 82% (active).

Regarding `CCCCCCCCCCCCCCCCCCSSCCCCCCCCCCCCCCCCCC`, the growth inhibition in experiment [1] (setting [7]) is 1%; in experiment [1] (setting [8]), -3%; in experiment [1] (at 50.0 µM), 36.1%; in experiment [2] (setting [7]), 1%; in experiment [2] (setting [8]) it was 4%; in experiment [2] (at 50.0 µM) it was 14.9%. Moreover, the growth inhibition in experiment [3] (setting [7]) is -3%; in experiment [3] (setting [8]), -3%; in experiment [3] (at 50.0 µM), -0.8%; in experiment [4] (setting [7]), -4%; in experiment [4] (setting [8]), 4%; in experiment [4] (at 50.0 µM) it was 80.9% (active). Moreover, the growth inhibition in experiment [5] (setting [7]) was 2%; in experiment [5] (setting [8]), 1%; in experiment [5] (at 50.0 µM), 15.6%; in experiment [6] (setting [7]), -3%; in experiment [6] (setting [8]) it was -7%; in experiment [6] (at 50.0 µM), -16.1%.

Regarding `Cc1c(O)c(Br)c(C)c(O)c1Br` (tested in a mixture with another compound), the growth inhibition is 0% in experiment [1] (setting [7]); 85% (active) in experiment [1] (setting [8]); 75.8% (active) in experiment [1] (at 50.0 µM); 21% in experiment [2] (setting [7]); 69% in experiment [2] (setting [8]); 49.8% in experiment [2] (at 50.0 µM). Further, the growth inhibition in experiment [3] (setting [7]) is -2%; in experiment [3] (setting [8]) it was 90% (active); in experiment [3] (at 50.0 µM) it was 80.6% (active); in experiment [4] (setting [7]), -2%; in experiment [4] (setting [8]) it was 47%; in experiment [4] (at 50.0 µM) it was 1.05%. In addition, the growth inhibition is 1% in experiment [5] (setting [7]); 77% (active) in experiment [5] (setting [8]); 61.6% in experiment [5] (at 50.0 µM); 8% in experiment [6] (setting [7]); 86% (active) in experiment [6] (setting [8]); 62.1% in experiment [6] (at 50.0 µM).

Regarding `CC(=O)Oc1ccc2c(c1)CCC1C2CCC2(C)C1CCC21CO1` (stereo not given), the growth inhibition in experiment [1] (setting [7]) was -4%; in experiment [1] (setting [8]) it was 60%; in experiment [1] (at 50.0 µM), 89.7% (active); in experiment [2] (setting [7]), -6%; in experiment [2] (setting [8]), 18%; in experiment [2] (at 50.0 µM), 28.6%. The growth inhibition in experiment [3] (setting [7]) was -3%; in experiment [3] (setting [8]), 54%; in experiment [3] (at 50.0 µM), 73.4% (active); in experiment [4] (setting [7]) it was 1%; in experiment [4] (setting [8]), 11%; in experiment [4] (at 50.0 µM) it was 52.2%. The growth inhibition in experiment [5] (setting [7]) is 3%; in experiment [5] (setting [8]), 44%; in experiment [5] (at 50.0 µM), 83% (active); in experiment [6] (setting [7]), -6%; in experiment [6] (setting [8]) it was 29%; in experiment [6] (at 50.0 µM), 66.7%.

Regarding `Oc1cccc2c(Br)ccnc12`, the growth inhibition in experiment [1] (setting [7]) is -5%; in experiment [1] (setting [8]), 100% (active); in experiment [1] (at 50.0 µM), 87% (active); in experiment [2] (setting [7]), -21%; in experiment [2] (setting [8]) it was 99% (active); in experiment [2] (at 50.0 µM) it was 92% (active). The growth inhibition in experiment [3] (setting [7]) is -33%; in experiment [3] (setting [8]), 99% (active); in experiment [3] (at 50.0 µM), 85% (active); in experiment [4] (setting [7]) it was -5%; in experiment [4] (setting [8]), 99% (active); in experiment [4] (at 50.0 µM) it was 87.8% (active). Also, the growth inhibition in experiment [5] (setting [7]) is -29%; in experiment [5] (setting [8]), 99% (active); in experiment [5] (at 50.0 µM) it was 87.2% (active); in experiment [6] (setting [7]) it was 15%; in experiment [6] (setting [8]), 99% (active); in experiment [6] (at 50.0 µM), 81.8% (active).
